Test results from PubChem BioAssay (Tox21).
Records with an inconclusive call do not appear. Calls of active or inactive are those of the source. Unless noted, the call rests on the fitted dose curve; in most records, active means well fitted curve in the direction sought with a large enough effect in the repeat runs; inconclusive means weak or mixed curves; inactive means no such curve, though single readings can be large; an effect the other way counts as inactive or inconclusive.

How the values were obtained:
[1] = biological target: Retinoic acid receptor RXR-alpha (Homo sapiens) (UniProt P19793); experiment: qHTS assay to identify small molecule agonists of the RXR signaling pathway (AID 1159527; calls by dose curve; further: nearly all actives have a fitted effect of over 35% in size)
In short: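 GeneBLAzer RXR-alpha-UAS-bla HEK 293T cells in 2% charcoal-stripped FBS medium were exposed to compounds for 16 hr at 37 C in agonist mode. Beta-lactamase reporter read as 460/530 nm FRET ratio after 2 hr substrate loading.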

[2] = qHTS assay to identify small molecule agonists of the RXR signaling pathway - cell viability counter screen (AID 1159529); further: series mostly up to about 77 µM; nearly all actives have a fitted effect of over 50% in size
In short: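 RXR-alpha-UAS-bla HEK 293T cells in medium with 2% charcoal-stripped FBS were pre-incubated 5 hr, then compound-treated 16 hr at 37 C. Viability was read by CellTiter-Glo luminescence in the same wells as the beta-lactamase assay, with tetraoctyl ammonium bromide as positive control.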

[3] = qHTS assay to identify small molecule antagonists of the retinoid acid receptor (RAR) signaling pathway - cell viability counter screen (AID 1159551); further: nearly all actives have a fitted effect of over 35% in size
In short: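 Retinol-stimulated (1 uM final) C3RL4 cells, compound 6 h, 37 C; readout CellTiter-Glo luminescence (ATP) after 30 min RT incubation.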

[4] = qHTS assay to identify small molecule antagonists of the retinoic acid receptor (RAR) signaling pathway (AID 1159552; further: nearly all actives have a fitted effect of over 50% in size)
In short: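 Retinol signaling pathway inhibitors screened in C3RL4 RARE-luciferase reporter cells seeded overnight at 37 C, then compounds added with 1 uM (final) retinol as pathway substrate. After 6 hr at 37 C, luciferase luminescence read after 30 min at room temperature.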

[5] = qHTS assay to identify small molecule agonists of the retinoic acid receptor (RAR) signaling pathway (AID 1159553)
In short: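 Reporter readout comes from luciferase under RARE control in C3RL4 cells; compound exposure lasts 6 hr at 37 C in 5% CO2, and luminescence is recorded following a 30 min room-temperature incubation with reagent.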

[6] = qHTS assay to identify small molecule antagonists of the estrogen related receptor (ERR) signaling pathway from Tox21 library - cell viability counter screen (AID 1224834); further: nearly all actives have a fitted effect of over 30% in size
In short: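 After 17.5 h of compound exposure at 37 C, ERR cells are incubated with CellTiter-Fluor for 30 min and fluorescence intensity serves as the viability measure.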

[7] = biological target: Luciferin 4-monooxygenase (Photinus pyralis) (UniProt P08659); experiment: qHTS assay to identify small molecule inhibitors of firefly luciferase (AID 1224835); further: nearly all actives have a fitted effect of over 25% in size; further: potency means the concentration at half of the fitted maximal effect; on activity change, negative = inhibition: series mostly up to about 120 µM
In short: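 Inhibition of purified Photinus luciferase is measured by luminescence. Substrate levels (D-luciferin, ATP) sit at their KM values. Each compound is tested in a concentration series.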

[8] = qHTS assay to identify small molecule agonists of the constitutive androstane receptor (CAR) signaling pathway - cell viability counter screen (AID 1224836); further: series mostly up to about 92 µM; nearly all actives have a fitted effect of over 45% in size
In short: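 HepG2 cells stably carrying hCAR and a CYP2B6-2.2kb reporter; 15-concentration compounds plus PK11195 (final 0.75 uM), 23 hr at 37 C/5% CO2. Viability read by CellTiter-Fluor fluorescence.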

[9] = qHTS assay to identify small molecule antagonists of the constitutive androstane receptor (CAR) signaling pathway - cell viability counter screen (AID 1224837); further: series mostly up to about 92 µM; nearly all actives have a fitted effect of over 45% in size
In short: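 Counter screen run in HepG2-CYP2B6-hCAR cells: 4 hr settle, compound titration (15 concentrations) with 50 nM CITCO, 23 hr at 37 C/5% CO2, CellTiter-Fluor fluorescence.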

[10] = biological target: Nuclear receptor subfamily 1 group I member 3 (Homo sapiens) (UniProt Q14994); experiment: qHTS assay to identify small molecule antagonists of the constitutive androstane receptor (CAR) signaling pathway (AID 1224838);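 further: HepG2 cells stably expressing hCAR with CYP2B6 luciferase reporter stimulated by CITCO; nearly all actives have a fitted effect of over 40% in size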
In short: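 Cell line: HepG2 double-stable for hCAR and CYP2B6-2.2kb reporter. Agonist: CITCO, 50 nM final. Compounds: 15 concentrations, 24 h, 37 C. Detection: ONE-Glo luminescence.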

[11] = biological target: Nuclear receptor subfamily 1 group I member 3 (Homo sapiens) (UniProt Q14994); experiment: qHTS assay to identify small molecule agonists of the constitutive androstane receptor (CAR) signaling pathway (AID 1224839);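 further: HepG2 cells stably carrying human CAR and a CYP2B6 luciferase reporter; series mostly up to about 92 µM; nearly all actives have a fitted effect of over 15% in size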
In short: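 HepG2 cells stably co-transfected with hCAR and a CYP2B6-2.2kb luciferase reporter; compounds at 15 concentrations with 0.75 uM PK11195 present. After 24 hr at 37 C, luciferase read by ONE-Glo luminescence.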

[12] = qHTS assay to identify small molecule antagonists of the estrogen related receptor signaling pathway with the pleiotropic PPARgamma coactivator (PGC) from Tox21 10K library - cell viability counter screen (AID 1224840; active means well fitted cell-killing curve with a large enough effect in the repeat runs, not every such curve was filed as active; further: nearly all actives have a fitted effect of over 40% in size)
In short: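 Following seeding of 2,000 PGC/ERR cells/well and 6 hours' incubation, test compounds were delivered in DMSO. The plates then sat 17.5 hours at 37 C before a fluorogenic live-cell protease reagent (CellTiter-Fluor) was read after 30 min.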

[13] = biological target: Thyrotropin receptor (Homo sapiens) (UniProt P16473); experiment: qHTS assay to identify small molecule agonists of the thyroid stimulating hormone receptor (TSHR) signaling pathway (AID 1224843; calls by dose curve; further: nearly all actives have a fitted effect of over 45% in size)
In short: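 Screening of the Tox21 10K collection used HEK293 cells engineered with TSHR at 800 cells per well. After a 30-min room-temperature compound exposure, HTRF cAMP reagents were added and fluorescence recorded 1 h later.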

[14] = qHTS assay to identify small molecule agonists of the hypoxia (HIF-1) signaling pathway - cell viability counter screen (AID 1224844; calls by dose curve; further: nearly all actives have a fitted effect of over 50% in size)
In short: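 Cells (HRE-bla ME-180, 2,000 per well) sat 5 hrs at 37C, got compound for 17 hrs, were read for CCF4-AM FRET, and were finally lysed with CellTiter-Glo for a 30 min room-temperature luminescence read.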

[15] = qHTS assay to identify small molecule agonists of H2AX (AID 1224845; active means well fitted activation curve with a large enough effect in the signal ratio in the repeat runs, not every such curve was filed as active; the % refers to the signal ratio)
In short: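 Phospho-H2AX Ser139 measured by HTRF (ex 320 nm; em 665 and 620 nm) after 24 hr antibody incubation. Compounds, 15 concentrations, 0.76% DMSO, were applied to CHO-K1 cells for 3hr at 37C before lysis.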

[16] = qHTS assay to identify small molecule agonists of the hypoxia (HIF-1) signaling pathway (AID 1224846; active means well fitted activation curve with a large enough effect in the signal ratio in the repeat runs, not every such curve was filed as active; the % refers to the signal ratio)
In short: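 A low-serum medium (0.5% dialyzed FBS) holding 2,000 HRE-bla ME-180 cells per well is preincubated for 5 hrs, dosed with compounds by pintool, and kept a further 17 hrs at 37C, 5% CO2 before CCF4-AM FRET detection of beta-lactamase.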

[17] = qHTS assay to identify small molecule agonists of H2AX - cell viability counter screen (AID 1224847; calls by dose curve;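 further: wild-type CHO-K1 cells; top concentration of the series differs between compounds; nearly all actives have a fitted effect of over 30% in size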)
In short: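 CHO-K1 cells plated overnight at 37C, then exposed 3 h at 37C to compounds at 15 concentrations (0.76% DMSO final). Viability by CellTiter-Glo luminescence after 30 min at room temperature.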
On the % scale 0 is the no-effect control and ±100 the full control effect.

Chain of Thyrotropin receptor (Homo sapiens) (P16473 whole entry, looked up): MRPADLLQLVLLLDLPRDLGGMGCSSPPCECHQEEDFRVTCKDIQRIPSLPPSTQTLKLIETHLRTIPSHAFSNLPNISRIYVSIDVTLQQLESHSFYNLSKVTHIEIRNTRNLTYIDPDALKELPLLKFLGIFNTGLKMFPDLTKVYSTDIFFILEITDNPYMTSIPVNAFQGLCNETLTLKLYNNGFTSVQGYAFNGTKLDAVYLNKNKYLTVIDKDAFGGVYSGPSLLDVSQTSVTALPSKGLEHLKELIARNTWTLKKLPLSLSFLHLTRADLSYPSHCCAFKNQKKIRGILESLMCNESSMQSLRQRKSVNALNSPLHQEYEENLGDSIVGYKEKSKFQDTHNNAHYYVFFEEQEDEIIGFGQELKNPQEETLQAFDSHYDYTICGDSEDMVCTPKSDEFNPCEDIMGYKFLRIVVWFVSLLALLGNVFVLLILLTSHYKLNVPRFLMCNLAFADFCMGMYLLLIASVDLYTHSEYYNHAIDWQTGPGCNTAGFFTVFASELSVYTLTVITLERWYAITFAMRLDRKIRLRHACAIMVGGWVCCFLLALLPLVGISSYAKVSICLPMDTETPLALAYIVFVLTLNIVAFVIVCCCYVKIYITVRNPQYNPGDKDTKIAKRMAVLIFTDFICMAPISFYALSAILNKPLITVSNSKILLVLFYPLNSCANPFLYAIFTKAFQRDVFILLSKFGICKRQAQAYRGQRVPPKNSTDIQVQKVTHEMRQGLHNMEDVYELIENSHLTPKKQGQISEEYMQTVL
Chain of Retinoic acid receptor RXR-alpha (Homo sapiens) (P19793 whole entry, looked up): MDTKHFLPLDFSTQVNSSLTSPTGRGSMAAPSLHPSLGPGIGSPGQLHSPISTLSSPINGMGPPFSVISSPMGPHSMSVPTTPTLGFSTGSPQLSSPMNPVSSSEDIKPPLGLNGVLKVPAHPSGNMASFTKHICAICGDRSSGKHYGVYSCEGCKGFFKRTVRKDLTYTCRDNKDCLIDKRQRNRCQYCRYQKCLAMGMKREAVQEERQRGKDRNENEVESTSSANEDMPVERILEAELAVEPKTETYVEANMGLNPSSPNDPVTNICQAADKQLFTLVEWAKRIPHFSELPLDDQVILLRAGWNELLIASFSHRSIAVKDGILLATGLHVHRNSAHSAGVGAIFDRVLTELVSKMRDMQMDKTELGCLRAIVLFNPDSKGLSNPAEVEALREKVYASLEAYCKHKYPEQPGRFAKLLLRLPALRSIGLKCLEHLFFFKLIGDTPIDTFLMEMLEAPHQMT
Chain of Nuclear receptor subfamily 1 group I member 3 (Homo sapiens) (Q14994 whole entry, looked up): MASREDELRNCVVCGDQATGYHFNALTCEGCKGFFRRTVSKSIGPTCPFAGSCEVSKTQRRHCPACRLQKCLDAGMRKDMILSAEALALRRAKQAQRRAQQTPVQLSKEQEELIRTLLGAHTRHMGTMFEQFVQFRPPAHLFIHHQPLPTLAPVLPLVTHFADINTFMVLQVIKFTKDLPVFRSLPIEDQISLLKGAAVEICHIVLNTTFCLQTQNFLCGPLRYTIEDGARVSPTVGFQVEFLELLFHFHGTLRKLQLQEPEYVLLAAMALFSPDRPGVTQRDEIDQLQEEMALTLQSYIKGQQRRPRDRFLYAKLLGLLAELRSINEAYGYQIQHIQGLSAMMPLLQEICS
Chain of Luciferin 4-monooxygenase (Photinus pyralis) (P08659 whole entry, looked up): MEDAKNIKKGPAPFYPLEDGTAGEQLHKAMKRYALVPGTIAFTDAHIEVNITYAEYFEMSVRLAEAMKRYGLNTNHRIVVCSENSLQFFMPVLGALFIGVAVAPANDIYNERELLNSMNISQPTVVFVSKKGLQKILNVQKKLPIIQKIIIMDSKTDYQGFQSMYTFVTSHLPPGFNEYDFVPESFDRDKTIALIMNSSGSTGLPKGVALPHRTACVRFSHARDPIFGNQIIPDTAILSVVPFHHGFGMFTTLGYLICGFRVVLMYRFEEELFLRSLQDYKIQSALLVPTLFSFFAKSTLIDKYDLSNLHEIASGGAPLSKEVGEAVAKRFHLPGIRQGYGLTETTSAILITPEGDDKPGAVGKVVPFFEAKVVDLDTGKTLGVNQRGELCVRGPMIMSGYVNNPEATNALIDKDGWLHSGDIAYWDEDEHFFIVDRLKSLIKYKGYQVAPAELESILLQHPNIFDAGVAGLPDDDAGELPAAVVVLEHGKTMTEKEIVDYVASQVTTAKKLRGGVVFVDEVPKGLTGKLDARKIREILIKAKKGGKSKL

O=NN(CCCl)C(=O)NC1CCCCC1
inactive: Potency [1] | outcome [2] | outcome [3] | outcome [4] | Potency [5] | outcome [6] | Potency [7] | outcome [8] | outcome [9] | Potency [10] | Potency [11] | outcome [12] | outcome [13] | outcome [14] | outcome [15] | outcome [16] | outcome [17]

CCCc1ccc(O)cc1
inactive: Potency [1] | outcome [2] | outcome [3] | outcome [4] | Potency [5] | outcome [6] | Potency [7] | outcome [8] | outcome [9] | Potency [10] | Potency [11] | outcome [12] | outcome [13] | outcome [14] | outcome [15] | outcome [16] | outcome [17]

Cn1c(=O)c2c(ncn2CCO)n(C)c1=O
inactive: Potency [1] | outcome [2] | outcome [3] | outcome [4] | Potency [5] | outcome [6] | Potency [7] | outcome [8] | outcome [9] | Potency [10] | Potency [11] | outcome [12] | outcome [13] | outcome [14] | outcome [15] | outcome [17]

O/N=C/C=N/O
inactive: Potency [1] | outcome [2] | outcome [3] | outcome [4] | Potency [5] | outcome [6] | Potency [7] | outcome [8] | outcome [9] | Potency [10] | Potency [11] | outcome [12] | outcome [13] | outcome [14] | outcome [16]

O=C(O)CONC(=O)c1ccccc1
inactive: Potency [1] | outcome [2] | outcome [3] | outcome [4] | Potency [5] | outcome [6] | Potency [7] | outcome [8] | outcome [9] | Potency [10] | Potency [11] | outcome [12] | outcome [13] | outcome [14] | outcome [15] | outcome [16] | outcome [17]

C[C@]12CCC(=O)C=C1CC[C@H]1[C@@H]3CC[C@](O)(C(=O)CO)[C@@]3(C)C[C@H](O)[C@@]12F
inactive: Potency [1] | outcome [2] | outcome [3] | outcome [4] | Potency [5] | outcome [6] | Potency [7] | outcome [8] | outcome [9] | Potency [10] | Potency [11] | outcome [12] | outcome [13] | outcome [14] | outcome [15] | outcome [16] | outcome [17]

CCOC(CN1CCN(CC(C)C(=O)c2ccccc2)CC1)c1ccccc1 (stereo not given)
inactive: activation [1] -12% [at 15.8 µM] | activity change, negative = cytotoxicity [2] -11.3% [at 15.8 µM] | activity change, negative = cytotoxicity [3] 3.44% [at 19 µM] | activity, negative = inhibition [4] 1.21% [at 19 µM] | Potency [5] | viability change, negative = cytotoxic [6] -3.03% [at 19 µM] | activity change, negative = inhibition [7] -1.09% [at 23.6 µM] | viability change, negative = cytotoxic [8] 0.779% [at 19 µM] | activity change, negative = cytotoxicity [9] 3.98% [at 19 µM] | activity, negative = inhibition [10] -25.3% [at 19 µM] | activation [11] -1.5% [at 19 µM] | viability change, negative = cytotoxic [12] -2.82% [at 19 µM] | activation [13] -4.32% [at 19 µM] | activity change, negative = cytotoxicity [14] 0.0048% [at 15.8 µM] | activation (H2AX phosphorylation) [15] -1.86% [at 31.6 µM] | activation [16] 1.68% [at 15.8 µM] | activity change, negative = cytotoxicity [17] -1.65% [at 31.6 µM]

OCC1(CO)COCOC1
inactive: Potency [1] | outcome [2] | outcome [3] | outcome [4] | Potency [5] | outcome [6] | Potency [7] | outcome [8] | outcome [9] | Potency [10] | Potency [11] | outcome [12] | outcome [13] | outcome [14] | outcome [15] | outcome [17]

CC(O)CC(C)O (stereo not given)
inactive: Potency [1] | outcome [2] | outcome [3] | outcome [4] | Potency [5] | outcome [6] | Potency [7] | outcome [8] | outcome [9] | Potency [10] | Potency [11] | outcome [12] | outcome [13] | outcome [14] | outcome [15] | outcome [17]

CC(N)CCCC(C)(C)O (stereo not given)
inactive: Potency [1] | outcome [2] | outcome [3] | outcome [4] | Potency [5] | outcome [6] | Potency [7] | outcome [8] | outcome [9] | Potency [10] | Potency [11] | outcome [12] | outcome [13] | outcome [14] | outcome [15] | outcome [17]

NCCOCCN
inactive: Potency [1] | outcome [2] | outcome [3] | outcome [4] | Potency [5] | outcome [6] | Potency [7] | outcome [8] | outcome [9] | Potency [10] | Potency [11] | outcome [12] | outcome [13] | outcome [14] | outcome [15] | outcome [17]

CO/N=C(/C(=O)N[C@@H]1C(=O)N2C(C(=O)[O-])=C(C[n+]3ccn4ncccc43)CS[C@H]12)c1nsc(N)n1
inactive: Potency [1] | outcome [2] | outcome [3] | outcome [4] | Potency [5] | outcome [6] | Potency [7] | outcome [8] | outcome [9] | Potency [10] | Potency [11] | outcome [12] | outcome [13] | outcome [14] | outcome [15] | outcome [17]

CC(C)CCOC(=O)c1ccccc1
active: Potency [7] 71 µM
inactive: Potency [1] | outcome [2] | outcome [3] | outcome [4] | Potency [5] | outcome [6] | outcome [8] | outcome [9] | Potency [10] | Potency [11] | outcome [12] | outcome [13] | outcome [14] | outcome [15] | outcome [17]

CCCCCCCCCCCCCCC(=O)NC(CO)CCCCCCCCCCCCCC (stereo not given)
inactive: Potency [1] | outcome [2] | outcome [3] | outcome [4] | Potency [5] | outcome [6] | Potency [7] | outcome [8] | outcome [9] | Potency [10] | Potency [11] | outcome [12] | outcome [13] | outcome [14] | outcome [15] | outcome [16] | outcome [17]

COP(=O)(O)OP(=O)(O)OC
inactive: Potency [1] | outcome [2] | outcome [3] | outcome [4] | Potency [5] | outcome [6] | Potency [7] | outcome [8] | outcome [9] | Potency [10] | Potency [11] | outcome [12] | outcome [13] | outcome [14] | outcome [15] | outcome [16] | outcome [17]

CC(=O)C(C)O (stereo not given)
inactive: Potency [1] | outcome [2] | outcome [3] | outcome [4] | Potency [5] | outcome [6] | Potency [7] | outcome [8] | outcome [9] | Potency [10] | Potency [11] | outcome [12] | outcome [13] | outcome [14] | outcome [15] | outcome [16] | outcome [17]

CC1=C(O)C(=O)C(C)O1 (stereo not given)
inactive: Potency [1] | outcome [2] | outcome [3] | outcome [4] | Potency [5] | outcome [6] | Potency [7] | outcome [8] | outcome [9] | Potency [10] | Potency [11] | outcome [12] | outcome [13] | outcome [14] | outcome [15] | outcome [16] | outcome [17]
